The source of these data is PubChem BioAssay.

A short description of assay [1]: inhibitors of TNFa-induced NFkB p65 translocation, primary screen, imaging, HUVEC, MLSMR starter and 10KST1 sets (AID 438;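 active = inhibition above 20% together with a positive visual image hit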;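 note: compound added about 3h40 before a 20 min TNFalpha stimulation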;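 for inhibition: signal is the nuclear over cytoplasmic p65 intensity ratio per well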). The following applies: HUVEC TNFa-induced p65 nuclear translocation; cell count: measured here: nuclei count (cytotoxicity indicator), at 2.08 µM; inhibition: at 2 µM, stronger effect = higher value, 0% TNFa-plus-vehicle, 100% no-TNFa wells.
Assay [2] in a line: reduction of polyQ htt aggregates in cells – imaging, exon1htt(103Q)mCFP cells, high-content imaging, primary screen (AID 483;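 active = visual image review flags a hit and inhibition of aggregation exceeds 20%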;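 note: compound exposure lasted 3 days before fixation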;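 for nuclei count: percent of the per-plate median nuclei count of sample wells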). As to conditions: exon1htt(103Q)mCFP cell line, aggregate imaging, at 2 µM; inhibition of aggregation: stronger effect = higher value; nuclei count: measured here: cell count, toxicity.
The nature of assay [3]: endothelial E-selectin expression blockers – imaging, HUVEC, immunofluorescence, MLSMR starter and 10KST1 sets, primary screen (AID 487).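 For inhibition: signal is fraction of cell area covered by stained E-selectin grains.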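 For nuclei count: 100% = median nuclei count of all wells on the same plate.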 The following applies: HUVEC TNFalpha-induced E-selectin immunofluorescence imaging, at 2 µM; inhibition: stronger effect = higher value; nuclei count: measured here: cell number, toxicity.
Assay [4] addresses Voltage-gated potassium channel subunit beta-2 (Rattus norvegicus) (UniProt P62483). Briefly: inhibitors of rat Kvbeta2 reductase activity – biochemical, NADPH fluorescence, primary screen (AID 622;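 active = fluorescence slope higher than the sample average by over 3 SD, cut at about -0.22 in these data, passing the limit was not always enough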;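 note: slope of raw intensity against log time taken from 70 to 1610 s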). As to conditions: recombinant KvBeta, 4-cyanobenzaldehyde reduction, at 10 µM, stronger effect = higher value.
The target is the same in assay [5]. In words: enhancers of rat Kvbeta2 NADPH turnover – biochemical, NADPH fluorescence, primary screen (AID 623;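 active = NADPH fluorescence slope more negative than the mean of all samples by about 3 SD, 99.7% confidence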;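 note: fluorescence intensity change per second fitted from 20 to 320 s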). The following applies: Recombinant KvBeta, NADPH fluorescence decrease slope, 10 min; at 10 µM; stronger effect = lower value.
Assay [6] addresses Alpha-2C adrenergic receptor (Homo sapiens) (UniProt P18825). Briefly: compounds altering alpha2C-coupled GIRK flux – cell-based, HEK293 alpha2C/GIRK1/2, thallium flux, primary screen (AID 624;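 active = fluorescence slope after compound addition differing from the mean of all screened samples at 99.7% confidence, in either direction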;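 note: slope of fluorescence ratio to pre-addition baseline per second over 15 to 24 s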). The following applies: thallium flux BTC fluorescence, at 10 µM, actives lie on both sides.
The nature of assay [7]: blockers of RIG-like receptor reporter activation – cell-based, Sendai virus stimulus, luciferase, 10K MLSCN set, TLR/RLR signaling modifier project, primary screen (AID 602276;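 active = inhibition at or above 50% at 10 µM; inactive = inhibition below 50%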;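 note: firefly luciferase from ISG56 promoter only with Renilla not read in this screen; 0% = Sendai virus plus DMSO and 100% = medium plus DMSO without virus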). The following applies: HEK293 RL24 IRF3 luciferase reporter, at 10 µM, stronger effect = higher value.
The nature of assay [8]: TLR3 IRF3 reporter activation blockers – cell-based, poly I:C stimulus, luciferase, 10K MLSCN set, primary screen (AID 602277;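 active = inhibition of the reporter signal at or above 50%; inactive = inhibition below 50%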). The following applies: HEK293-TLR3 RL24 IRF3 luciferase reporter, at 10 µM, stronger effect = higher value. (A reporter such as luciferase makes a cellular process visible.)

Calls of active or inactive are those of the source.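 Rule for the calls, unless noted: active = visually confirmed hit in the image check and inhibition above 20%; inconclusive = visually confirmed hit but inhibition not above 20%; inactive = no visual hit in the image check.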

Voltage-gated potassium channel subunit beta-2 (Rattus norvegicus), sequence (P62483 whole entry, looked up): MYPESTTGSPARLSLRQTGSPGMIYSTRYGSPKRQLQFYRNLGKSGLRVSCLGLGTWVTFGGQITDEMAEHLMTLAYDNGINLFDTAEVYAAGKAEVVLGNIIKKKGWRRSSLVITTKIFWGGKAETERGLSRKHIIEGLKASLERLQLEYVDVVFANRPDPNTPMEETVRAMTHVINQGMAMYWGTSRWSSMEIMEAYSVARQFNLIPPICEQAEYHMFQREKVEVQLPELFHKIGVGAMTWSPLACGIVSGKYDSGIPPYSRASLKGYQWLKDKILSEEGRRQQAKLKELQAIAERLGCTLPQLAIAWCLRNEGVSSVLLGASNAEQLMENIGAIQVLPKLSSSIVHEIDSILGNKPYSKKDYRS
Alpha-2C adrenergic receptor (Homo sapiens), sequence (P18825 whole entry, looked up): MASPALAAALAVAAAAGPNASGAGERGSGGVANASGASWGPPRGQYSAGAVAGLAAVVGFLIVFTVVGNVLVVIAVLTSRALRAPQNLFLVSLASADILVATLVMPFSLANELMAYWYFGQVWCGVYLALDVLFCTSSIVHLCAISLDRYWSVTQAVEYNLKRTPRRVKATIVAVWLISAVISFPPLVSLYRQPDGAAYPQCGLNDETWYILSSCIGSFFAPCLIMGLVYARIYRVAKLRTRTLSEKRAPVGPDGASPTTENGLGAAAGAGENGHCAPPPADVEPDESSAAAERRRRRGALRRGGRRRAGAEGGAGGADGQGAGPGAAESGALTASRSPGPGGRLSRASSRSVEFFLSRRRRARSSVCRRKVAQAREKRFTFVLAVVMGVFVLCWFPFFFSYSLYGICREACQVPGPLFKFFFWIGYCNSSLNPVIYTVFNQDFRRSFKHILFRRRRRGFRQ

On to `O=C(Nc1cccc(Cl)c1)N1CCN(Cc2ccccc2)CC1`, for which the cell count in assay [1] came to 652. The inhibition – broadly, the relative decrease from the control value, in per cent – in assay [1] is 1.3% (inactive); in assay [3], -40% (inactive); in assay [7] it was -35.1% (inactive); in assay [8], -81.7% (inactive). The inhibition of aggregation in assay [2] was -6.8% (inactive). Also, the nuclei count in assay [2] was 99.5%; in assay [3], 106%. Moreover, the fluorescence slope in assay [4] is -0.529 (inactive). For the same molecule, the NADPH fluorescence slope in assay [5] is -3.3e-05 (inactive). In addition, the slope in assay [6] is 0.00631 (inactive).
For `O=C(c1ccc(Cl)c(F)c1F)N1CCCC1`, the cell count in assay [1] is 384. The inhibition in assay [1] was 4.4% (inactive); in assay [3], -29.8% (inactive); in assay [7], -9.75% (inactive); in assay [8], 11.3% (inactive). In assay [2], the inhibition of aggregation was -11.4% (inactive). Moreover, the nuclei count turned out to be 112% in assay [2] and 70.2% in assay [3]. Further, the fluorescence slope in assay [4] is -0.276 (inactive). Further, the NADPH fluorescence slope in assay [5] was 1.2e-05 (inactive). Besides, the slope in assay [6] was 0.00949 (inactive).
Turning to `CCOc1ccc(NC(=O)C2CC(=O)N(C(C)C)C2)cc1` (centres undefined), the cell count in assay [1] stood at 346. The inhibition in assay [1] is -0.5% (inactive); in assay [3], -32.2% (inactive); in assay [7], 11% (inactive); in assay [8], 12.4% (inactive). In addition, in assay [2], the inhibition of aggregation is 11.8% (inactive). The figures for the nuclei count in assay [2] and in assay [3] were 91.8% and 96.8%, respectively. Also, the fluorescence slope in assay [4] was -0.623 (inactive). Moreover, in assay [5], the NADPH fluorescence slope was 4.4e-05 (inactive). Moreover, in assay [6], the slope was 0.00445 (inactive).
On to `O=C(c1ncn[nH]1)N1CCN(c2nc(-c3ccccc3)cs2)CC1`, for which the cell count in assay [1] was 397. Besides, the inhibition in assay [1] is 2.5% (inactive); in assay [3], 22.4% (inactive); in assay [7], -1.81% (inactive); in assay [8], -36.8% (inactive). For the same molecule, the inhibition of aggregation in assay [2] was 2.5% (inactive). Also, the figures for the nuclei count in assay [2] and in assay [3] were 68.1% and 111%, respectively. In addition, in assay [4], the fluorescence slope is -0.387 (inactive). Further, in assay [5], the NADPH fluorescence slope was -4.6e-06 (inactive). Besides, in assay [6], the slope is 0.00549 (inactive).
In the case of `O=C1c2ccccc2C(=O)N1CCC(=O)N1CCc2ccccc21`, the cell count in assay [1] came to 359. In addition, the inhibition was 5.9% (inactive) in assay [1], -71.6% (inactive) in assay [3], -1.4% (inactive) in assay [7] and -26.2% (inactive) in assay [8]. Also, the inhibition of aggregation in assay [2] is 22.4% (inactive). For the same molecule, the results for the nuclei count in assay [2] and in assay [3] were 92.8% and 109%, respectively. In assay [4], the fluorescence slope was -0.393 (inactive). Besides, the NADPH fluorescence slope in assay [5] was -2.1e-05 (inactive). The slope in assay [6] was 0.005 (inactive).
With `CCOc1ccc(S(=O)(=O)N2CCN(c3ccc(C)cc3C)CC2)cc1`, the cell count in assay [1] worked out at 821. Also, the inhibition in assay [1] is 5.7% (inactive); in assay [3], -30.7% (inactive); in assay [7], -5.26% (inactive); in assay [8], 11.7% (inactive). In addition, in assay [2], the inhibition of aggregation is -66.1% (inactive). Moreover, the figures for the nuclei count in assay [2] and in assay [3] were 98.4% and 110%, respectively. For the same molecule, the fluorescence slope in assay [4] is -0.578 (inactive). For the same molecule, in assay [5], the NADPH fluorescence slope was -2.7e-05 (inactive). Also, the slope in assay [6] is 0.00897 (inactive).
In the case of `O=C(C1CCCN(S(=O)(=O)c2cccnc2)C1)N1CCN(c2ccccn2)CC1` (centres undefined), the cell count in assay [1] worked out at 671. Moreover, the inhibition in assay [1] was -0.3% (inactive); in assay [3] it was -1.7% (inactive); in assay [7], 5.38% (inactive); in assay [8], 14% (inactive). The inhibition of aggregation in assay [2] was -27.9% (inactive). Besides, the nuclei count in assay [2] and in assay [3] was 108% throughout. Also, the fluorescence slope in assay [4] is -0.581 (inactive). In addition, in assay [5], the NADPH fluorescence slope was -1.6e-05 (inactive). In assay [6], the slope was 0.00648 (inactive).
In the case of `c1ccc2c(c1)nc(NCCN1CCOCC1)c1nncn12`, the cell count in assay [1] was found to be 508. For the same molecule, the inhibition in assay [1] is 3.2% (inactive); in assay [3], -51.1% (inactive); in assay [7], 12.4% (inactive); in assay [8], 37.9% (inactive). In addition, the inhibition of aggregation in assay [2] is 25.2% (inactive). Further, the nuclei count in assay [2] stood at 85.4%; in assay [3], 99.2%. Also, the fluorescence slope in assay [4] was -0.587 (inactive). For the same molecule, the NADPH fluorescence slope in assay [5] is -4e-05 (inactive). The slope in assay [6] is 0.00643 (inactive).
For `O=C1c2ccccc2C(=O)N1C/C=C/CN1C(=O)c2ccccc2C1=O`, in assay [1], the cell count came to 480. Further, the inhibition is 7.4% (inactive) in assay [1], -12.9% (inactive) in assay [3], 23.3% (inactive) in assay [7] and 18.7% (inactive) in assay [8]. The inhibition of aggregation in assay [2] is 0.3% (inactive). In addition, the nuclei count in assay [2] amounted to 107%; in assay [3] it was 113%. In addition, the fluorescence slope in assay [4] is -0.331 (inactive). For the same molecule, the NADPH fluorescence slope in assay [5] was -1.5e-05 (inactive). In addition, in assay [6], the slope is 0.007 (inactive).
Take `Cc1c(C)[n+](=O)c2c(n1[O-])CCCCC2`: the cell count in assay [1] amounted to 545. Further, the inhibition is -27.9% (inactive) in assay [1], 36.9% (inactive) in assay [3], -0.779% (inactive) in assay [7] and 22.1% (inactive) in assay [8]. Besides, the inhibition of aggregation in assay [2] was 10.6% (inactive). Besides, the nuclei count in assay [2] came to 81.3%; in assay [3], 63.9%. Also, the fluorescence slope in assay [4] was -0.491 (inactive). The NADPH fluorescence slope in assay [5] was -4.7e-05 (inactive). Also, the slope in assay [6] is 0.00652 (inactive).
Regarding `COc1ccccc1NC(=O)NCCCN1CCN(c2cccc(Cl)c2)CC1`, in assay [1], the cell count was 628. The inhibition in assay [1] is -11.6% (inactive); in assay [3], -47.7% (inactive); in assay [7] it was -24.8% (inactive); in assay [8], -19.5% (inactive). Besides, the inhibition of aggregation in assay [2] is 13.1% (inactive). For the same molecule, the nuclei count amounted to 112% in assay [2] and 118% in assay [3]. Also, the fluorescence slope in assay [4] is -0.556 (inactive). The NADPH fluorescence slope in assay [5] is 1e-05 (inactive). The slope in assay [6] is 0.00548 (inactive).
For `Cc1ccccc1NC(=O)C1CC(=O)N(c2ccccc2F)C1` (centres undefined), the cell count in assay [1] came out at 238. In addition, the inhibition in assay [1] was -0.6% (inactive); in assay [3], -56.9% (inactive); in assay [7] it was 0.893% (inactive); in assay [8] it was 28.8% (inactive). In addition, in assay [2], the inhibition of aggregation is 30.3% (inactive). The nuclei count in assay [2] is 77%; in assay [3] it was 97.7%. The fluorescence slope in assay [4] is -0.462 (inactive). In assay [5], the NADPH fluorescence slope was -3.8e-05 (inactive). In addition, the slope in assay [6] was 0.00686 (inactive).
Regarding `O=C(OCCCCN1C(=O)c2ccccc2C1=O)c1n[nH]c2ccccc12`, the cell count in assay [1] worked out at 698. Also, the inhibition in assay [1] is 8.6% (inactive); in assay [3], -164% (inactive); in assay [7], 9.32% (inactive); in assay [8] it was -4.95% (inactive). Besides, in assay [2], the inhibition of aggregation is 12.4% (inactive). The nuclei count in assay [2] came to 97%; in assay [3], 155%. Further, the fluorescence slope in assay [4] is -0.543 (inactive). The NADPH fluorescence slope in assay [5] is -5.2e-05 (inactive). Moreover, the slope in assay [6] is 0.00475 (inactive).
In the case of `Cc1cccc(OCCCc2c(C)n[nH]c2C)c1`, the cell count in assay [1] came out at 348. In addition, the inhibition is 2.2% (inactive) in assay [1], -10% (inactive) in assay [3], -15.1% (inactive) in assay [7] and -15.9% (inactive) in assay [8]. Further, the inhibition of aggregation in assay [2] was 7.5% (inactive). The figures for the nuclei count in assay [2] and in assay [3] were 98.5% and 118%, respectively. Further, the fluorescence slope in assay [4] was -0.501 (inactive). The NADPH fluorescence slope in assay [5] is 6.9e-05 (inactive). In assay [6], the slope is 0.00319 (inactive).
